Screening results as filed in PubChem.
ALOX12 inh: inhibitors of human 12S-lipoxygenase ALOX12. 580,000 compounds, 1.1% hits. P18054. Potency, µM (titrated, usually from 108 µM), inactives show at the highest dose activity change, negative = inhibition, hits mostly inhibitors. AID 1671190. purified 12hLO, xylenol orange hydroperoxide absorbance; also: potency is read from the fitted curve at half-maximal effect
Target sequence (P18054 whole entry, looked up): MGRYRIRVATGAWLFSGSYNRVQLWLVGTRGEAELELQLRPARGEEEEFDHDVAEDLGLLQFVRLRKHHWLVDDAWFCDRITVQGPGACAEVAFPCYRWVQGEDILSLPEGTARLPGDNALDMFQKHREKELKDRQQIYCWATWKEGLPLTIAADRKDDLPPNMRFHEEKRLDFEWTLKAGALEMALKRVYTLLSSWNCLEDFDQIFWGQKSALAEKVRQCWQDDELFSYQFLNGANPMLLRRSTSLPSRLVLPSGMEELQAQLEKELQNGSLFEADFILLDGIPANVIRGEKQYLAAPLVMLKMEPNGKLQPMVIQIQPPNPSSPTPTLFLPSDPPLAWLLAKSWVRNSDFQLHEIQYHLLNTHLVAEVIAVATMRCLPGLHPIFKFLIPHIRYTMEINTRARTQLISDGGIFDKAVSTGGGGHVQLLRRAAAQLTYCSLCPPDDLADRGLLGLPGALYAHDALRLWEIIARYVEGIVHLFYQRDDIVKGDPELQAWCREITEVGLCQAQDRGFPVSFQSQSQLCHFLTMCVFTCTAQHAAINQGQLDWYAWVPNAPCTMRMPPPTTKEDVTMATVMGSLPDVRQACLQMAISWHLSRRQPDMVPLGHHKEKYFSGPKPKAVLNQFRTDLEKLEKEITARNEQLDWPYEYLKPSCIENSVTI
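Purified human 12hLO at 150 nM in 25 mM Hepes, 0.01% Triton X-100, pH 7.0, preincubated 15 min at room temperature with compound. Reaction started with 40 uM arachidonic acid, 30 min at room temperature. Hydroperoxide measured by Fe-xylenol orange, 573/405 nm absorbance ratio.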
HT1080 IDH1KD tx: toxicity to HT-1080 IDH1 knockdown cells (counter line); HT-1080 IDH1 knockdown viability, ATP luminescence, 48 h; 360,000 compounds, 2% hits; Potency, µM (series often up to 46.1 µM), inactives show top-dose activity, negative = toxicity, usual class: cytotoxic;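 also: potency is read from the fitted curve at half-maximal effect; 0% = DMSO wells and -100% = cell-free medium wells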
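Luminescent ATP read-out (CellTiter-Glo, 10 min at room temperature) after 48 h compound exposure at 37 °C gave viability of IDH1-knockdown HT-1080 cells. Activity was normalised to DMSO and cell-free wells, then fitted as concentration-response curves.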
TDP1 cell noCPT: qHTS for Inhibitors of human tyrosyl-DNA phosphodiesterase 1 (TDP1): qHTS in cells in absence of CPT. DT40 Tdp1-/- hTDP1 cells, no CPT, ATP luminescence, 48 h. Potency, µM (doses to about 46.2 µM), for the others: at the highest dose activity change, negative = growth inhibition, hits mostly inhibitors. 420,000 compounds, 15% hits; also: potency is read from the fitted curve at half-maximal effect; nearly all actives have a fitted effect of over 55% in size
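Cells were dispensed at 400 per well, compounds added by pin tool, plates incubated ≥48 hr at 37 °C, then CellTiter-Glo added for 30 min at room temperature before luminescence reading. Line: DT40 Tdp1-/- complemented with hTDP1; camptothecin omitted.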
IL1B secr inh: inflammasome signaling inhibition, IL-1 beta readout; THP-1 LPS/ATP IL-1B secretion, AlphaLISA, 16 h; active compounds read low; activity change, % at 57.5 µM; 360,000 compounds, 4.7% hits; AID 743279; in the data active = activity change below about -50%; inconclusive = mostly about -30% to -49%
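THP-1 cells pretreated 1 hr with compounds (up to 57.5 uM final), then stimulated with LPS (250 ng/mL final) plus ATP (1.25 mM final); secreted IL-1B measured by AlphaLISA after 16 hr, decreased signal indicating inhibition.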
TDP1 cell CPT: DT40-hTDP1 cell growth loss with CPT | chicken DT40 Tdp1-/-;hTDP1 cells + 20 nM CPT, ATP luminescence, 48 h | Potency, µM (top dose mostly 46.2 µM), for the others: at the top dose activity change, negative = growth inhibition, most hits filed as inhibitors | 420,000 compounds, 12% hits; also: potency is read from the fitted curve at half-maximal effect; nearly all actives have a fitted effect of over 55% in size
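Chicken DT40 Tdp1-/- cells stably complemented with human TDP1 were seeded at 400 cells/well in medium containing 20 nM camptothecin, exposed to pin-transferred compounds, and grown at 37 °C for at least 48 hr. Viability was read as ATP luminescence.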
HT1080-NT tox: kills 2HG-producing HT-1080-NT fibrosarcoma cells; HT-1080-NT fibrosarcoma viability, CellTiter-Glo ATP luminescence, 48 h; Potency, µM (highest dose often 46.1 µM), for the others: at the highest dose activity, negative = less viability, most hits filed as cytotoxic; 360,000 compounds, 1.6% hits;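 also: NT is the 2HG producing partner of a matched IDH1 knockdown line; potency is read from the fitted curve at half-maximal effect; 0% = DMSO-treated cells and -100% = media-only wells without cells; nearly all actives have a fitted effect of over 55% in size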
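HT-1080-NT; 750 cells/well; 5% FBS RPMI; 48 h compound, 37 degrees C; CellTiter-Glo luminescence; curve fitting and curve-class assignment.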
* marks the source's active call; other numbers are inactive results; i = inactive; ? = inconclusive; · = not tested or not shown; [ ] = another dose, or the depositor's remark. The sample as a whole holds a higher share of hits than the screen did. Unless noted, calls follow the shape of the dose curve; as a rule, active = well fitted curve in the direction sought with a large enough effect; inconclusive = small, poorly fitted or top-dose-only effect, or another doubt; inactive = no such curve, though single readings can be large; an effect the other way counts as inactive or inconclusive. Unless noted, % is scaled to controls: 0 for no effect and ±100 for the full control effect.

SMILES | ALOX12 inh | HT1080 IDH1KD tx | TDP1 cell noCPT | IL1B secr inh | TDP1 cell CPT | HT1080-NT tox
COCc1cc(C)nc(SCC[N+](C)(C)CC(=O)Nc2cccc(C(F)(F)F)c2)c1C#N | 12.9% | -11.2% | ? | -50.8* | 20.6µM* | -22.2%
CCOc1ccccc1/C=N/Nc1nc(C)cc(=O)[nH]1 | · | 7.0% | -11.8% | -5.2 | -10.5% | -1.6%
O=C(CCN1C(=O)/C(=C/c2ccccc2Cl)SC1=S)NC1C=CS(=O)(=O)C1 (stereo not drawn) | -15.2% | -0.8% | 23.1µM* | -63.4* | 18.4µM* | -3.7%
CCCCC(=O)NC(=S)Nc1nnn(CCC)n1 | ? | ? | 5.8µM* | 23.0 | 4.11µM* | -7.7%
O=C(NCC(F)F)C1CN(Cc2ccccc2)C(=O)N1 (stereo not drawn) | 37.3%[176 µM] | · | · | · | · | ·
COc1cc(C(=O)C(=O)c2cc(OC)c(O)c(OC)c2)cc(OC)c1O | 8.5% | 3.2% | -4.2% | 5.4 | -5.4% | -0.4%
COc1ccc(C(OC(=O)c2cccs2)C(=O)NCC2CCCO2)cc1 (stereo not drawn) | 3.9% | 5.4% | -2.1% | -58.5* | 3.66µM* | 13.0%
O=[N+]([O-])c1ccc(OC/C=C2\Oc3ccc([N+](=O)[O-])cc3C2N2CCOCC2)cc1 (stereo not drawn) | -13.6% | -27.9% | 23.1µM* | -58.9* | ? | ?
COc1ccccc1-c1nnc(NC(=O)C(C)SC2=NCCS2)s1 (stereo not drawn) | 12.8% | 0.3% | ? | ? | 20.6µM* | -12.2%
Cc1ccc(C(=O)N2CCC(C(=O)c3ccc(F)cc3)CC2)cc1 | -1.7% | -1.5% | ? | -1.0 | ? | -1.6%
O=C(CSc1nnc2c(Cl)cc(C(F)(F)F)cn12)c1ccc(Br)cc1 | 0.5% | · | · | · | · | ·
CCCCn1c(=S)[nH]c2cc(S(=O)(=O)N3CCOCC3)ccc21 | ? | 1.5% | ? | 0.0 | ? | -4.9%
Cc1cccc(CN2CCCN(S(=O)(=O)c3ccccc3)CCC(=O)NCC2)c1 | -2.5% | · | · | · | · | ·
O=S(=O)(Cc1cc(Cl)nc(-c2ccncc2)n1)c1ccccc1 | -9.2% | ? | ? | -97.5* | ? | 23.1µM*
O=C(N/N=C/c1ccc(Cl)cc1)c1ccc2c(c1)OCO2 | ? | ? | 13µM* | -5.7 | ? | ?
CCC(C)NC(=O)C(Cc1ccccc1)n1cccc1 (stereo not drawn) | 20.4% | -0.2% | -1.5% | -15.9 | -16.8% | -9.3%
COc1ccccc1CNC(=O)CSc1nc(-c2ccccc2)cn1N | -11.2% | 0.6% | -17.5% | 0.2 | ? | -2.5%
COc1ccc(C(=O)/C=C/c2cn(CC(O)CN3CCc4ccccc43)c3ccccc23)cc1OC (stereo not drawn) | -3.4% | · | 4.11µM* | · | 3.26µM* | ·
Cc1onc(-c2ccccc2Cl)c1C(=O)Nc1ccc(S(=O)(=O)N2CCCC2)cc1 | 6.5% | -5.8% | ? | -15.8 | ? | -12.6%
O=[N+]([O-])c1ccc2nc(-c3ccncc3)[nH]c2c1 | 8.7% | -1.8% | ? | 51.1 | ? | 3.1%
c1nc(N2CCOCC2)c2cc(-c3ccoc3)ccc2n1 | ? | · | ? | · | 8.2µM* | ·
Fc1ccccc1NC(=S)NCCc1ccc(Cl)cc1 | 39.8µM* | -18.0% | -24.1% | ? | ? | -17.8%
C=CC(=O)Nc1cc2c(Nc3ccc(F)c(Cl)c3)ncnc2cc1C#CC(C)(C)N1CCN(C)CC1 | -12.0%[57.4 µM] | · | · | · | · | ·
O=C(NC1CC1)c1ccc2nnc(C3CC3)n2c1 | -1.3%[12.5 µM] | · | · | · | · | ·
COc1ccc(CCC(=O)Nc2nc3ccccc3[nH]2)cc1OC | 0.0% | 0.2% | 1.6% | 4.2 | -1.9% | -1.0%
SMILES | ALOX12 inh | HT1080 IDH1KD tx | TDP1 cell noCPT | IL1B secr inh | TDP1 cell CPT | HT1080-NT tox
CCCCCCCCS(=O)CCCCCCCO (stereo not drawn) | -6.2% | · | · | · | · | ·
CCCCN=C(Nc1ccc(Cl)cc1)c1cccnc1 | 0.0% | -0.5% | -19.2% | -6.9 | -17.3% | -0.8%
CC(=O)c1cccc(NC(=O)c2ccc(S(=O)(=O)N3CCCCC3)cc2)c1 | 3.8% | -4.8% | 18.4µM* | -26.4 | 23.1µM* | -1.7%
O=C(Nc1ccc(Cl)cc1)C1Cc2c(-c3ccccc3Oc3ccccc3)ccnc2O1 (stereo not drawn) | -13.7% | ? | ? | -53.4* | 23.1µM* | ?
Cc1ccc(S(=O)(=O)c2cc(OC(=O)c3ccco3)ccc2OC(=O)c2ccco2)cc1 | -7.4% | -5.9% | 16.4µM* | 4.2 | ? | -1.7%
CC1=C(C(=O)OCc2ccccc2)C(c2ccc(Br)cc2)NC(=O)N1CCCCCC(=O)O (stereo not drawn) | -23.7% | -13.6% | -14.0% | 23.7 | -7.4% | -0.6%
Cc1ccc(C)c(N2CCN(C(=O)c3ccc(Cn4c(=O)[nH]c5ccccc5c4=O)cc3)CC2)c1 | -16.8% | ? | ? | -15.9 | ? | ?
C=CCn1c(-c2ccccn2)n[nH]c1=S | 10µM* | 9.7% | 2.9% | 9.0 | -5.3% | 20.4%
COc1ccc(/C=N/NC(=S)Nc2cccc(C(=O)O)c2)cc1OC | ? | -4.1% | -6.5% | 28.5 | 8.7% | -0.4%
COc1ccc(CN(C(=O)COc2cccc(C)c2C)c2ccccn2)cc1OC | -23.8% | · | · | · | · | ·
O=S(=O)(c1ccc(Cl)s1)N1CCC(n2c(C(F)(F)F)nc3cccnc32)CC1 | -1.1% | · | · | · | · | ·
Cn1nccc1C(=O)NC1CCCc2c1cnn2-c1cc(F)cc(F)c1 (stereo not drawn) | 0.0% | -3.8% | ? | 0.0 | 14.6µM* | -1.1%
CC(C)C[C@H]1CN([C@@H](Cc2ccc(O)cc2)CN2CCC[C@@H]2CN2C(=S)NC[C@@H]2Cc2ccccc2)C(=S)N1CC1CCCCC1 | ? | -18.1% | 16.4µM* | -21.8 | 16.4µM* | -23.8%
Cc1ccc(C)c(S(=O)(=O)N2CCN(C(=O)C3CCN(c4ncnc5sc(C)c(C)c45)CC3)CC2)c1 | -14.0% | -9.9% | 10.3µM* | ? | 14.6µM* | 5.3%
O=c1[nH]c2ccc(NCc3ccc(-c4ccc(Br)cc4)o3)cc2[nH]1 | 10µM* | · | -19.9% | · | -10.6% | ·
CS(=O)(=O)Nc1cccc(NC(=O)C2Cc3c(-c4cccc(F)c4)ccnc3O2)c1 (stereo not drawn) | -12.9% | ? | 3.26µM* | -10.3 | 5.17µM* | 2.06µM*
CCOc1cc(C)c(S(=O)(=O)Nc2ccccc2OCC)cc1C | -43.5% | · | · | · | · | ·
COCC(=O)N1CCN(C(=O)Cc2ccc(N3CCCC3=O)cc2)CC1 | 14.1% | · | · | · | · | ·
O=Cc1cn(CC(=O)Nc2ccc(F)cc2)c2ccccc12 | ? | -6.1% | 9.2µM* | 32.3 | ? | -9.3%
Cc1csc(-c2coc3cc(O)cc(C)c3c2=O)n1 | -10.5%[57.4 µM] | ? | ? | 19.6 | 16.4µM* | ?
